Data as given in PubChem BioAssay (NCATS).
Records with an inconclusive call do not appear. A number with no mark means an inactive call. Activity calls are given as the source filed them. Calls come from the whole dose curve; as a rule, active = well fitted inhibition curve with a large enough effect; inconclusive = small, poorly fitted or top-dose-only effect; inactive = no such curve, though single readings can be large or run the other way.

Molecular target: Rap guanine nucleotide exchange factor 4 (Homo sapiens) (UniProt Q8WZA2)
Experiment: Confirmatory qHTS for antagonist of cAMP-regulated guanine nucleotide exchange factor 4 (EPAC2) (AID 1645885); note: nearly all actives have a fitted effect of over 25% in size
Conditions: EPAC2 Rap1B-BODIPY-GDP exchange fluorescence, biochemical; series mostly up to 12.7 µM; activity change, negative = inhibition: at the top concentration
% is set by controls: 0 for no effect and ±100 for the full control effect; potency is the fitted concentration of half-maximal effect.

Rap guanine nucleotide exchange factor 4 (Homo sapiens), sequence (Q8WZA2 whole entry, looked up): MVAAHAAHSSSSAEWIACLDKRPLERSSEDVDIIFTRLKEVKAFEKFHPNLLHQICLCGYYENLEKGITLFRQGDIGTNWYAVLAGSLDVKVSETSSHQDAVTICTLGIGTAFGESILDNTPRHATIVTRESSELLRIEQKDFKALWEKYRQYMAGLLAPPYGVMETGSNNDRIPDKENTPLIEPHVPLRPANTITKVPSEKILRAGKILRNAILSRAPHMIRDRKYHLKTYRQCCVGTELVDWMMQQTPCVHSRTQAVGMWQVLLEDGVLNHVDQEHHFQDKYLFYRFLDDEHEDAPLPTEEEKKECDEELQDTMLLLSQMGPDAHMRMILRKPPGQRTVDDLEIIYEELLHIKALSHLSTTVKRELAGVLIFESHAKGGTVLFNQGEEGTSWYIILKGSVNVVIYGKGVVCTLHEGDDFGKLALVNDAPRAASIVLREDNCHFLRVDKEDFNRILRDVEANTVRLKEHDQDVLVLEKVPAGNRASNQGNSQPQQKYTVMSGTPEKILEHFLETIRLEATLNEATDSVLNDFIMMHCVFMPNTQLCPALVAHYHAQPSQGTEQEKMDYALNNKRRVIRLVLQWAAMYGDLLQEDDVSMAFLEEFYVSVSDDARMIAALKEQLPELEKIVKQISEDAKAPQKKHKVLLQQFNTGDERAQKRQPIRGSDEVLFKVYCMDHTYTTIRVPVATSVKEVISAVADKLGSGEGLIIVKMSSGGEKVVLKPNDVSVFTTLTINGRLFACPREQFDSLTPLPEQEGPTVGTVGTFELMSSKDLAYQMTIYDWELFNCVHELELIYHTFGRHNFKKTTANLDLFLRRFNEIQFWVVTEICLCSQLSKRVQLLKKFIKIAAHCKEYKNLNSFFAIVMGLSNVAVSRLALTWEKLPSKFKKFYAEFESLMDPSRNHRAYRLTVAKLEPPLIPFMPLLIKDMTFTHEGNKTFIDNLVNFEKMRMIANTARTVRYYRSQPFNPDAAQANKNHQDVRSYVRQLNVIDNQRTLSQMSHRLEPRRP

With `COC(=O)CC1(C(=O)OC)Oc2ccc(Br)cc2C(=O)N1c1cccc(Cl)c1Cl` (stereo unspecified) as the compound, how does the Potency read?
Its Potency is 1690 nM (active).

Which “activity change, negative = inhibition” value does the source give for `O=C(Nc1nc(-c2ccco2)c(-c2ccco2)s1)c1ccco1` here?
Its value is 26%.

How did the “activity change, negative = inhibition” value turn out when `CCc1ccc2c(c1)NC(=O)C2(C)Cc1ccc(Cl)s1` (stereo unspecified) was run?
The value was -39.3%.

How did the “activity change, negative = inhibition” value turn out when `Oc1cccc(C=Nc2cccc3ccccc23)c1O` was run?
The value was 13.9% [at 114 µM].

`O=C1C(=O)c2cccnc2-c2ncccc21` was tested. Which “activity change, negative = inhibition” value did it give?
Its value is -20.9% [at 114 µM].

How did the “activity change, negative = inhibition” value turn out when `COc1ccc(C(CC(=O)c2ccc(C)cc2)C(C#N)C#N)cc1OC` (stereo unspecified) was run?
Its value is 60.6% [at 114 µM].

Which “activity change, negative = inhibition” value does the source give for `Cc1ccc(O)c(-c2n[nH]c3c2C(c2ccc(F)cc2)N(Cc2ccco2)C3=O)c1` (stereo unspecified) here?
Its value is 8.39%.

For `COc1cc(-c2cc(OC)c3c(C)oc(C)c3c(=O)c2)ccc1OC(=O)c1ccccc1F`, which outcome is on record?
The outcome was “inactive [at 12.7 µM]”.

With `CCOC(=O)c1ccc2ncc(C(=O)OCC)c(Nc3ccc(C)c(Br)c3)c2c1` as the compound, how does the outcome read?
Its outcome is “inactive [at 12.7 µM]”.

`COc1ccc(CN(C(=O)c2cccs2)c2nccs2)cc1OC` was tested. Which “activity change, negative = inhibition” value did it give?
The value was -25.6% [at 114 µM].

How did the “activity change, negative = inhibition” value turn out when `CCCC1=C/C(=C/c2ccc(-c3ccccc3OC)o2)C(=O)O1` was run?
The value was -20.1%.

Which outcome does the source give for `Cc1ccc(-n2c(CCC(=O)O)ccc2-c2cccs2)cc1Cl` here?
The outcome was “inactive [at 12.7 µM]”.

`Cc1cc(SCC(=O)N/N=C/c2ccc(O)c(O)c2)nc2ccccc12` was tested. Which “activity change, negative = inhibition” value did it give?
The value was -3.91%.

Which “activity change, negative = inhibition” value does the source give for `COc1ccccc1N1CSC2=C(C#N)C(c3ccc(SC)cc3)CC(=O)N2C1` (stereo unspecified) here?
Its value is -6.39%.

How did the “activity change, negative = inhibition” value turn out when `CC(C)Cc1ccc(CN2C(C(C)C)C(=O)N(Cc3cn(CCC4OCCO4)nn3)CCS2(=O)=O)cc1` (stereo unspecified) was run?
The value was -7.68%.

For `Cc1cccc(-c2nc3c(cnn3-c3ccccc3)c(=O)n2-c2cccc(Cl)c2)c1`, which outcome is on record?
The outcome was “inactive [at 12.7 µM]”.
